Assay outcomes as filed in PubChem.
AmpC no deterg: blocks E. coli AmpC beta-lactamase in detergent-free assay. AmpC nitrocefin hydrolysis, absorbance 480 nm, 0.0001% Triton. Potency, µM (top dose mostly 57.1 µM), for the others: top-dose activity change, negative = inhibition, usual class: inhibitors. P00811. AID 485341. actives 0.52% (n = 330,000);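 also: potency is read from the fitted curve at half-maximal effect; plate controls were no compound for no effect and no enzyme for full effect; nearly all actives have a fitted effect of over 20% in size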
Target sequence (P00811 whole entry, looked up): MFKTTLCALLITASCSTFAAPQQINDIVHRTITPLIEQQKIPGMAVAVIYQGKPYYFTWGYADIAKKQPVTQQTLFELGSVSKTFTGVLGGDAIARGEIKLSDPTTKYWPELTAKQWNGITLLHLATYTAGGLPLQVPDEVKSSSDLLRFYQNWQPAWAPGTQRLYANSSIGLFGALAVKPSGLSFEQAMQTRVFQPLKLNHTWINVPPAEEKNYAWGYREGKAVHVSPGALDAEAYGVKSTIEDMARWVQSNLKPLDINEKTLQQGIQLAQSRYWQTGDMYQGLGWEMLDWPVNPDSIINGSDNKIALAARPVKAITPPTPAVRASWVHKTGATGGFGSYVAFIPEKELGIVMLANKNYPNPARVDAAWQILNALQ
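AmpC (5.3 nM in the dispensed reagent) in 20 mM phosphate pH 7.0 with 0.01% (detergent screen) or 0.0001% Triton X-100 was preincubated with compounds for 15 min at room temperature. Nitrocefin was then added from an 800 uM solution, and hydrolysis was followed at 480 nm.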
AmpC detergent: inhibitors of E. coli AmpC beta-lactamase with detergent | P00811 | AmpC hydrolysis of nitrocefin, absorbance 480 nm, 0.01% Triton | Potency, µM (titrated, usually from 114 µM), inactives show at the highest dose activity change, negative = inhibition, most hits filed as inhibitors | actives 0.041% (n = 370,000);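 also: potency is read from the fitted curve at half-maximal effect; 0% = no-compound wells and -100% = no-enzyme wells; nearly all actives have a fitted effect of over 25% in size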
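20 mM phosphate pH 7.0 + 0.01% (detergent screen) or 0.0001% Triton X-100; 5.3 nM AmpC reagent; cpd preinc 15 min RT; nitrocefin (800 uM stock) to start; A480 q20 s × 4 min; Activity was normalised to no-enzyme and no-compound control wells.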
CHX counter: affects cycloheximide protein synthesis inhibition readout, counter-screen; AID 2314; cell reporter, cycloheximide protein synthesis inhibition counterscreen; actives 12% (n = 300,000); max response, %; in the data active = max response mostly above about 13%, no sharp cut-off; inactive = mostly below about 14%; also: read at 38.3 µM for the half of the compounds with a filed dose; 0% is about no effect
SARS PLP yeast: SARS-CoV PLP inhibition in yeast. Potency, µM (top dose mostly 32.9 µM), without a hit: top-dose activity, positive = growth rescue, hits mostly activators. actives 0.19% (n = 330,000). S. cerevisiae expressing SARS-CoV PLpro, growth rescue. AID 485353; calls by dose curve; also: potency is read from the fitted curve at half-maximal effect; 0% is about no effect; nearly all actives have a fitted effect of over 55% in size
Shiga toxin inh: blocks Shiga toxin action in Vero cells; inhibition, % at 38.7 µM; AID 2315; actives 9.2% (n = 290,000); Vero cells, Shiga toxin protein synthesis inhibition reporter; in the data active = inhibition mostly above about 28%, no sharp cut-off; inactive = mostly below about 43%; also: 0% is about no effect
AMA1 RON2 block: disrupts binding of P. falciparum AMA1 to RON2; AID 720542; AlphaScreen AMA1-biotinylated RON2 peptide binding; Potency, µM (series often up to 58.2 µM), for inactives: top-dose activity change, negative = inhibition, actives largely listed as inhibitors; actives 0.2% (n = 360,000);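 also: potency is read from the fitted curve at half-maximal effect; 0% = vehicle wells and -100% = peptide control; nearly all actives have a fitted effect of over 45% in size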
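AMA1 (3D7) with his tag at 25 nM final met compounds first, then biotinylated RON2 peptide at 25 nM; detection used donor plus acceptor beads, 10 µg/mL apiece, read by AlphaScreen after 30 min at room temperature.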
Starred values were filed as active, the others as inactive; u = inconclusive; x = no result given; [ ] = dose if it differs, or a comment. The entries come from a sample that favours hits as a whole. Unless noted, calls follow the shape of the dose curve; as a rule, active = well fitted curve in the direction sought with a large enough effect; inconclusive = small, poorly fitted or top-dose-only effect, or another doubt; inactive = no such curve, though single readings can be large; an effect the other way counts as inactive or inconclusive.

SMILES | AmpC no deterg | AmpC detergent | CHX counter | SARS PLP yeast | Shiga toxin inh | AMA1 RON2 block
c1cc2c(cc1-c1csc(NNC3=NCCCCC3)n1)OCCO2 | 118.2% | 2.6% | 37.2* | -6.9% | 55.1* | -26.4%
Clc1ccccc1/C=N/Nc1cc(N2CCOCC2)ncn1 | 79.1% | -3.0% | 32.3 | -0.3% | 32.6 | 1.8%
COc1cccc2c(=O)n(CC(=O)N3CCCCC3)ccc12 | 39.8µM* | 2.3% | 6.3 | 0.2% | 37.6 | 0.8%
Cc1cc(C(=O)COc2ccccc2C#N)c(C)n1C1CC1 | -9.2% | -4.3% | x | -1.5% | x | -4.2%
CC(C)(C)N=Cc1cc(-c2ccccc2)sc1O | -7.4% | -2.1% | 38.2* | -1.6% | 71.1* | -2.2%
N#C/C(=C\c1ccc(N2CCOCC2)o1)C(=O)NCCc1ccccc1 | -1.2% | -9.8% | 18.2 | 0.4% | 15.7 | -20.6%
Cc1ccc(NC(=O)c2oc3c(c2C)C(=O)CC(C)(C)C3)cc1 | -0.6% | u | -1.8 | -1.0% | -18.1 | -3.1%
O=C(NNC(=O)C1CCC1)c1cccc(Cl)c1 | -4.8% | -0.2% | x | 0.4% | x | 20.7%
COc1ccc(OC)c(-c2csc(NC(=O)c3ccc4c(c3)OCO4)n2)c1 | -30.5% | 2.9% | 18.4* | 3.3% | 62.8* | -4.6%
O=C(CCN1C(=O)S/C(=C\C=C\c2ccccc2)C1=O)Nc1ccc(O)cc1 | -31.4% | -8.9% | 32.4* | 9.7% | 52.1* | -4.6%
COc1ccc(-c2nc(CCl)cs2)cc1 | -17.9%[11.4 µM] | u | 44.5* | -0.2% | 53.5* | -4.4%
Cc1ccc(Nc2nc(N)nc(CSC(=S)N3CCOCC3)n2)cc1 | 0.0% | 4.3% | 46.2* | 5.4% | 96.1* | -13.0%
O=C(COc1ccccc1Cl)c1ccc2c(c1)CCCC2 | -36.7% | 0.4% | 26.2* | -20.3% | 53.4* | 30.5%
CCc1cc2c3c(c1)C1(C(=O)N3C(C)(C)CC2C)C(C#N)=C(N)N2C(=C1C#N)Nc1ccccc12 (stereo not drawn) | -14.4% | u | -2.2 | -13.3% | -7.2 | -0.2%
O=C(c1ccccc1)C1C(=O)c2ccccc2C1=O | -21.2% | -12.6% | 1.3 | -9.3% | -7.0 | -3.5%
CC(=O)N(Cc1ccco1)c1nc(C(=O)Nc2ccc(Cl)cc2)c(C)s1 | -29.5% | -10.9% | 45.6* | -12.4% | 95.1* | -8.8%
O=C(CN1CCC(c2nc3ccccc3s2)CC1)N1CCCCC1 | 339.9% | 0.1% | 16.5 | 0.6% | 32.8 | 7.4%
Cc1ccc(/C=N/NC(=O)c2nnn(-c3nonc3N)c2C)o1 | -10.1% | -10.9% | 2.9 | 1.0% | -5.5 | 37.2%
CCOC(=O)C1CCN(CCC(=O)Nc2ccc(Cl)cc2)CC1 | -6.4% | 2.3% | -1.5 | 0.8% | -27.3 | 5.9%
Cc1ccc(C(=O)Nc2sc3c(c2C#N)CCCCC3)cc1C | -26.6% | -4.9% | 23.6* | 1.6% | 43.1* | 34.1%
CC(C)OC(=O)CC12CN(C)CC(CC(=O)OC(C)C)(CN(C)C1)C2=O | -28.5% | u | 35.5* | -3.1% | 39.8 | -19.5%
Cc1ccc(N(CC(=O)Nc2cccc(F)c2)S(=O)(=O)c2cccs2)cc1 | x | -0.2% | x | x | x | x
CCCC1CC(=O)OC1(C)C(=O)CSc1n[nH]c(-c2ccccc2)n1 (stereo not drawn) | x | -1.6% | 21.5 | x | 65.6* | x
O=C(CC(Cc1ccccc1)c1ccco1)NCc1ccco1 (stereo not drawn) | -9.0% | -0.5% | 10.6 | -2.2% | 18.5 | -1.1%
COC(=O)c1cn(-c2cccc(C)n2)cn1 | -3.0% | 0.4% | 20.4 | 0.7% | 23.8 | 1.2%
SMILES | AmpC no deterg | AmpC detergent | CHX counter | SARS PLP yeast | Shiga toxin inh | AMA1 RON2 block
c1ccc2oc(-c3ccc4nc[nH]c4c3)nc2c1 | -22.5% | u | 39.5* | -31.7% | 74.8* | 2.6%
CCOC(=O)c1nnsc1Nc1ccc(C)c(C)c1 | -16.9% | 5.2% | 43.5* | -1.5% | 59.4* | 8.8%
CN(C)/C=N/C(=S)Nc1ccc(Cl)cc1 | -20.3% | 2.6% | 34.8* | -0.6% | 65.4* | -2.8%
Cc1nc2ccccc2c(=O)n1N | -16.2% | -8.1% | -2.4 | 1.6% | 19.6 | 4.2%
O=C(c1cc2cc(C(F)(F)F)ccc2s1)N1CCOCC1 | 13.8% | u | 35.8* | -3.0% | 83.7* | 7.5%
COc1ccc(NC(=O)CN(C)C(=O)Cc2ccsc2)cc1 | -10.4% | 0.9% | 0.7 | 2.5% | 13.5 | 5.3%
O=C1CCc2cc(S(=O)(=O)NC(C(=O)Nc3cccc(F)c3)c3ccccc3)ccc2N1 (stereo not drawn) | x | 19.0% | x | x | x | x
CCC(=O)Nc1cc2nn(-c3ccccc3)nc2cc1Cl | -7.2% | 4.6% | 42.8* | 0.2% | 79.9* | 0.0%
